# Laboratory results published in PubChem BioAssay AID2284154 (EPA ToxCast).
# Activity calls are given as the source filed them. Rule for the calls: active = hit-call score of the fitted dose curve at least 0.9, where 1 is the maximum; inactive = score below 0.9.
# Target: Muscarinic acetylcholine receptor M3 (Homo sapiens) (UniProt P20309)
# Assay: ERF_FR_GPCR_hCHRM3: Eurofins (ERF) G Protein-Coupled Receptor (GPCR) Radioligand Binding LeadHunter Assay for human Muscarinic Acetylcholine Receptor M3 Antagonism, conducted at France lab site
# Description: ERF_FR_GPCR_hCHRM3 is a biochemical, single-readout assay that uses extracted gene-proteins in a cell-free assay. Measurements were taken 1 hour after chemical dosing in a 96-well plate. See M3 Human Acetylcholine (Muscarinic) GPCR Binding (Antagonist Radioligand) Assay, Cerep.ERF_FR_GPCR_hCHRM3 is an assay component calculated from the ERF_FR_GPCR_hCHRM3 assay. It is designed to measure radioligand binding using a type of binding reporter as detected by scintillation counting with radiometry technology.Data from the assay component ERF_FR_GPCR_hCHRM3 was analyzed at the assay endpoint, ERF_FR_GPCR_hCHRM3, in the positive analysis fitting direction relative to DMSO as the negative control and baseline of activity. Using a type of binding reporter, loss-of-signal activity can be used to understand changes in binding as they relate to gene CHRM3. To generalize the intended target to other relatable targets, this assay endpoint is annotated to the gpcr intended target family, where the subfamily is acetylcholine (Muscarinic).
# Human cells are incubated for 60 minutes at room temprature with [3H]4-DAMP ligand (0.2 nM) and 4-Damp methiodide as control inhibitor.Test Sample Requirements: Minimum for 1) Screen: 60 ul of 10 mM stock -OR- 1 mg (pre-weighed) for 10 uM final testing. 2) Dose Response: 90 ul of 10 mM stock -OR- 1 mg (pre-weighed) for a top concentration at 10 uM.
# Muscarinic acetylcholine receptor M3 (Homo sapiens), sequence (P20309 whole entry, looked up): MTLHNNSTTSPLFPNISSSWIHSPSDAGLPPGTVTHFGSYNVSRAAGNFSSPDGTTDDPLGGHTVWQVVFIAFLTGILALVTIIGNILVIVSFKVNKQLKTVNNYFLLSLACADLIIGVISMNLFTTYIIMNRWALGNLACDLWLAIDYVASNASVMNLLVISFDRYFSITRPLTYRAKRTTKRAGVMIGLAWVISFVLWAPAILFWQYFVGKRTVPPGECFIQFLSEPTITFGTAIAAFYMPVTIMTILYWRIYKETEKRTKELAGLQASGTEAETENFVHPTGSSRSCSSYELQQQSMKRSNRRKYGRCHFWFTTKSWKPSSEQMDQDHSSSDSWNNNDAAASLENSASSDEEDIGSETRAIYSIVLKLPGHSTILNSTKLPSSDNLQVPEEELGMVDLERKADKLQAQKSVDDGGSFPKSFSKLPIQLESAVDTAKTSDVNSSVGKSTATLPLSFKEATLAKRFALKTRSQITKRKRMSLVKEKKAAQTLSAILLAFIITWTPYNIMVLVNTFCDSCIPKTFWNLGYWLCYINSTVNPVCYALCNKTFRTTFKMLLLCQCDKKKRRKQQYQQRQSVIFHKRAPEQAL
row,Compound,AC50
1,O=C(/C=C/c1ccc(O)cc1)CC(=O)/C=C/c1ccc(O)cc1,2.71 µM (active)
